Results reported in the antibiotic and cytotoxicity screens of Wong et al. (2023).
Out of some 39,000 compounds screened, about 1,500 (3.8%) were called active. The entries come from a sample that favours actives as a whole.

What follows are compounds tested on HSkMC (human skeletal muscle cells) (assay: cytotoxicity call (relative viability < 0.9)). Details: 10 µM.

| SMILES | cytotoxicity call |
| --- | --- |
| CC[n+]1c(-c2ccccc2)c2cc(N)ccc2c2ccc(N)cc21.[Br-] | inactive |
| OCC(Br)(Br)Br | inactive |
| CCC(=O)CCCCC[C@@H]1NC(=O)[C@H]2CCCCN2C(=O)[C@H]([C@H](C)CC)NC(=O)[C@H](Cc2cn(OC)c3ccccc23)NC1=O | active |
| CC(C)Oc1ccc(CCN)cc1 | inactive |
| CNC(=O)Oc1ccc2c(c1)C1(C)CCN(C)C1N2C.O=S(=O)(O)O (stereo not drawn) | inactive |
| CCOc1ccc(CN)cn1 | inactive |
| C[C@@H]1CN([C@H](C)CO)C(=O)c2c(c3ccccc3n2C)-c2ccccc2CO[C@@H]1CN(C)C(=O)Oc1ccccc1 | inactive |
| C[C@H]1C[C@H]2CNCC[C@@H]2O1 | inactive |
| CC(=O)O.Cc1cc2c(C(C)C)c(O)c(O)c(C=O)c2c(O)c1-c1c(C)cc2c(C(C)C)c(O)c(O)c(C=O)c2c1O | inactive |
| NCc1[nH]nc2cc(F)ccc12 | inactive |
| CC(=O)OC1CC(OC2C(O)CC(OC3C(O)CC(OC4CCC5(C)C(CCC6C5CC(O)C5(C)C(C7=CC(=O)OC7)CCC65O)C4)OC3C)OC2C)OC(C)C1OC1OC(CO)C(O)C(O)C1O (stereo not drawn) | active |
| CC(=O)Nc1ccc(Cl)cc1C | inactive |
| NC[C@@H](O)c1ccccc1 | inactive |
| Cc1nnc(N2CCC[C@]3(CNCCO3)C2)o1 | inactive |
| OCCN[C@@H]1c2ccccc2[C@H]2CNC[C@H]21 | inactive |
| O=C(NN=Cc1ccc([N+](=O)[O-])o1)c1cc([N+](=O)[O-])cc([N+](=O)[O-])c1O | inactive |
| CNc1ccc2oc(C[C@H]3O[C@@]4(CC[C@H]3C)O[C@H]([C@H](C)C(=O)c3ccc[nH]3)[C@H](C)C[C@H]4C)nc2c1C(=O)O | active |
| CC(=O)O[C@H]1C(=O)[C@]2(C)[C@@H](O)C[C@H]3OC[C@@]3(OC(C)=O)[C@@H]2[C@H](OC(=O)c2ccccc2)[C@]2(O)C[C@H](O)C(C)=C1C2(C)C | inactive |
| CC[C@@H]1/C=C/C=C/C[C@H](C)[C@@H](O)[C@](C)(O)C(=O)[C@H](C)[C@@H](O)[C@H](C)C(=O)[C@H](C)[C@@H](O)[C@H](C)/C=C/C(=O)O[C@H]2[C@@H](C)[C@@H](CC1)O[C@@]1(CC[C@@H](C)[C@@H](C[C@H](C)O)O1)[C@@H]2C | inactive |
| CC1CCC2(NC1)OC1CC3C4CC=C5CC(O)CCC5(C)C4CCC3(C)C1C2C (stereo not drawn) | inactive |
| CCCCSP(=O)(SCCCC)SCCCC | inactive |
| C[C@@H]1C(=O)O[C@H]2[C@H](O)[C@@]34[C@@H]5OC(=O)[C@@]3(O[C@@H]3OC(=O)[C@H](O)[C@@]34[C@H](C(C)(C)C)[C@H]5O)[C@@]12O | inactive |
| NCCc1ccncc1 | inactive |
